Assay results reported in PubChem BioAssay (Tox21).
Results filed as inconclusive are left out. Calls of active or inactive are those of the source. Unless noted, calls follow the shape of the dose curve; as a rule, active = well fitted curve in the direction sought with a large enough effect in the repeat runs; inconclusive = weak or mixed curves; inactive = no such curve, though single readings can be large; an effect the other way counts as inactive or inconclusive.

Legend:
[1] = A CellTox Green Cytotoxicity Assay to monitor cytotoxicity in HEK293 cells - 32 hour (AID 1224881); also: nearly all actives have a fitted effect of over 40% in size; also: potency is read from the fitted curve at half-maximal effect
In short: (§1)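 Seeding of HEK293 cells together with cytotoxicity dye preceded a 5 h incubation at 37 C/5% CO2. Test compounds in DMSO were then added and fluorescence monitored across 40 h.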

[2] = A CellTox Green Cytotoxicity Assay to monitor cytotoxicity in HepG2 cells - 0 hour (AID 1224882); also: nearly all actives have a fitted effect of over 35% in size; also: potency is read from the fitted curve at half-maximal effect
In short: (§2)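 Nonlytic assay: viable cells exclude the dye, so fluorescence scales with cell death. HepG2 at 600 cells/well, compounds added after 5 h, signal read across 40 h.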

[3] = A CellTox Green Cytotoxicity Assay to monitor cytotoxicity in HepG2 cells - 32 hour (AID 1224883); also: nearly all actives have a fitted effect of over 50% in size; also: potency is read from the fitted curve at half-maximal effect
In short: as §2

[4] = A CellTox Green Cytotoxicity Assay to monitor cytotoxicity in HEK293 cells - 8 hour (AID 1224884); also: nearly all actives have a fitted effect of over 35% in size; also: potency is read from the fitted curve at half-maximal effect
In short: as §1

[5] = qHTS RealTime-Glo MT Cell Viability Assay in HepG2 cells - 16 hour (AID 1224885); also: nearly all actives have a fitted effect of over 50% in size
In short: (§3)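 Compound treatment began 5 h after plating HepG2 cells (600/well) with NanoLuc luciferase and prosubstrate. Plates stayed at 37 C for 40 h; luminescence was captured at six time points, 0 h through 40 h.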

[6] = qHTS RealTime-Glo MT Cell Viability Assay in HEK293 cells - 24 hour (AID 1224886); also: nearly all actives have a fitted effect of over 50% in size; also: potency is read from the fitted curve at half-maximal effect; as to activity change, negative = cytotoxicity: top concentration of the series differs between compounds
In short: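 Quantitative high-throughput screen of the Tox21 10K library in HEK293: cells and RealTime-Glo reagents plated together, compound added at 5 h, luminescence monitored through 40 h at 37 C.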

[7] = qHTS RealTime-Glo MT Cell Viability Assay in HEK293 cells - 8 hour (AID 1224887); also: nearly all actives have a fitted effect of over 50% in size; also: potency is read from the fitted curve at half-maximal effect; as to activity change, negative = cytotoxicity: top concentration of the series differs between compounds
In short: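 Tox21 screen in HEK293 using RealTime-Glo MT chemistry, with cells and reagent co-dispensed. Luminescence proportional to viable cell number was captured at intervals during 40 h compound exposure at 37 C.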

[8] = A CellTox Green Cytotoxicity Assay to monitor cytotoxicity in HEK293 cells - 16 hour (AID 1224888); also: nearly all actives have a fitted effect of over 35% in size; also: potency is read from the fitted curve at half-maximal effect
In short: as §1

[9] = qHTS RealTime-Glo MT Cell Viability Assay in HepG2 cells - 0 hour (AID 1224889); also: nearly all actives have a fitted effect of over 50% in size
In short: as §3

[10] = A CellTox Green Cytotoxicity Assay to monitor cytotoxicity in HepG2 cells - 8 hour (AID 1224890); also: nearly all actives have a fitted effect of over 45% in size; also: potency is read from the fitted curve at half-maximal effect
In short: as §2

[11] = qHTS assay to identify small molecule antagonists of the androgen receptor (AR) signaling pathway using the MDA cell line in the presence of 0.5 nM R1881 - cell viability counter screen (AID 1259242); also: nearly all actives have a fitted effect of over 45% in size; also: potency is read from the fitted curve at half-maximal effect
In short: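 R1881 at 0.5 nM final stimulated MDA-kb2 cells during 16 hr compound treatment at 37C. Cytotoxicity read: CellTiter-Fluor fluorescence after 30 min.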

[12] = molecular target: Androgen receptor (Homo sapiens) (UniProt P10275); assay: qHTS assay to identify small molecule antagonists of the androgen receptor (AR) signaling pathway using the MDA cell line in the presence of 0.5 nM R1881 (AID 1259243); also: nearly all actives have a fitted effect of over 50% in size
In short: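 We exposed MDA-kb2 cells to compounds under 0.5 nM R1881 stimulation for 16 hr at 37C and quantified MMTV-driven luciferase by luminescence.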

[13] = molecular target: Estrogen receptor (Homo sapiens) (UniProt P03372); assay: qHTS assay to identify small molecule antagonists of the estrogen receptor alpha (ER-alpha) signaling pathway using the BG1 cell line in the presence of 0.1 nM 17-beta-estradiol (AID 1259244); also: nearly all actives have a fitted effect of over 50% in size; also: potency is read from the fitted curve at half-maximal effect
In short: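 VM7Luc4E2; 4xERE-luciferase; 0.1 nM E2 final; 22 h co-incubation, 37C; ONE-Glo luminescence after 30 min at room temperature.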

[14] = qHTS assay to identify small molecule HDAC inhibitors (AID 1259364);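 also: wild-type HCT-116 cells with endogenous class I/II HDAC activity; top concentration of the series differs between compounds; nearly all actives have a fitted effect of over 45% in size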
In short: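 Relative class I and II HDAC activity is taken from the luminogenic signal in HCT-116 cells, with compound exposure 2 hr and reagent development 30 min at room temperature.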

[15] = qHTS assay to identify small molecule HDAC inhibitors - cell viability counter screen (AID 1259365)
In short: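 CellTiter-Glo luminescence (30 min, room temperature) reported viability after a 2 h compound exposure at 37 C. Cells: wild-type HCT-116, 1,500 per well, seeded the night before.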

[16] = qHTS assay to identify small molecule agonists of the sonic hedgehog signaling (Shh) pathway - cell viability counter screen (AID 1259366); also: nearly all actives have a fitted effect of over 50% in size
In short: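 Cytotoxicity counter screen: CellTiter-Fluor reagent added after 23 h compound exposure, then 1 h at 37C and fluorescence read. Cells were 3T3 Gli1-Luc, seeded 2,000 per well and dosed 4 h post-plating.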

[17] = qHTS assay to identify small molecule antagonists of the sonic hedgehog signaling (Shh) pathway - cell viability counter screen (AID 1259367); also: nearly all actives have a fitted effect of over 55% in size
In short: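 NIH/3T3-derived Gli1-Luc reporter cells (2,000 per well) rested 4 hr at 37 C, then received DMSO compounds plus conditioned medium. After 23 hr of treatment, CellTiter-Fluor was added for 1 hr at 37C and fluorescence read.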

[18] = qHTS assay to identify small molecule agonists of the sonic hedgehog signaling (Shh) pathway (AID 1259368; calls by dose curve;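 also: NIH/3T3-derived 3T3Gli1-Luc cells carrying a stable Gli1-driven firefly luciferase reporter; series mostly up to about 92 µM; nearly all actives have a fitted effect of over 15% in size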)
In short: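 Mouse fibroblast (NIH/3T3) reporter cells with stably integrated Gli1-Luc were treated 24 hr with compound; firefly luciferase luminescence served as the read-out.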

[19] = qHTS assay to identify small molecule phospholipidosis (PLD) inducers (AID 1259344; active = well fitted curve in the direction sought with a large enough effect; an effect the other way counts as inactive or inconclusive)
In short: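 HepG2 cells on collagen I, attached 4 h at 37 C, were co-treated with compound and LipidTOX Red dye for 24 h at 37 C, then fixed with paraformaldehyde plus Hoechst 33342 and imaged by high-content microscopy for phospholipid accumulation.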

[20] = qHTS assay to identify small molecule antagonists of the estrogen receptor alpha (ER-alpha) signaling pathway using the BG1 cell line in the presence of 0.1 nM 17-beta-estradiol - cell viability counter screen (AID 1259241); also: nearly all actives have a fitted effect of over 40% in size
In short: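 Cytotoxicity counter-screen: live-cell protease activity measured by fluorescence (30 min reagent step) in the same wells. Cells were VM7Luc4E2 with endogenous ER-alpha and ERE-driven luciferase, treated 22 hr at 37C alongside 0.1 nM 17beta-estradiol final.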
% is scaled to controls: 0 for no effect and ±100 for the full control effect.

Androgen receptor (Homo sapiens), sequence (P10275 whole entry, looked up): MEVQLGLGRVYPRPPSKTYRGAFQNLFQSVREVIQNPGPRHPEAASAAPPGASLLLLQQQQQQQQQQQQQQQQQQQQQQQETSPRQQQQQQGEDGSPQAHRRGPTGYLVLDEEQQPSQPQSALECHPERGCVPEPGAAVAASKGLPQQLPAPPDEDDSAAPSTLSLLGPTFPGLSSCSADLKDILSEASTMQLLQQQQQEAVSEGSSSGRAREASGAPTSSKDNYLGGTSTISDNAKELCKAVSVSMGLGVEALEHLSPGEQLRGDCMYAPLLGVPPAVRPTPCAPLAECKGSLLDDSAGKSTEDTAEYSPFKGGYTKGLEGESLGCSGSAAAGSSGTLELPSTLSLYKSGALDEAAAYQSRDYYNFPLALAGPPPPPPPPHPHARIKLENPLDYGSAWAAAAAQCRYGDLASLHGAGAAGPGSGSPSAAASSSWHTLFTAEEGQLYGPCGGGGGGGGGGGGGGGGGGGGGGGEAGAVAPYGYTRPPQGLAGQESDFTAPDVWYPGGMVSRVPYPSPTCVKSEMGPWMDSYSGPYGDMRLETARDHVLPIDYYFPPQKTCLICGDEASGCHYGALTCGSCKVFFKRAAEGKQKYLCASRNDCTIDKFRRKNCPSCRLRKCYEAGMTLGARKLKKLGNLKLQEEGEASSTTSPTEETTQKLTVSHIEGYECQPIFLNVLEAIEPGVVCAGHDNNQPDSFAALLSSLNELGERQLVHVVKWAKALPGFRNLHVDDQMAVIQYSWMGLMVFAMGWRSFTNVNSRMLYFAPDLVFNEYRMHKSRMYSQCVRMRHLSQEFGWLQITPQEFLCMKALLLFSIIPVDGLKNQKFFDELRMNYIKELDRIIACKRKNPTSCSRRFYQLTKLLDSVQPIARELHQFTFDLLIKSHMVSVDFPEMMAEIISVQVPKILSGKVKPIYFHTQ
Estrogen receptor (Homo sapiens), sequence (P03372 whole entry, looked up): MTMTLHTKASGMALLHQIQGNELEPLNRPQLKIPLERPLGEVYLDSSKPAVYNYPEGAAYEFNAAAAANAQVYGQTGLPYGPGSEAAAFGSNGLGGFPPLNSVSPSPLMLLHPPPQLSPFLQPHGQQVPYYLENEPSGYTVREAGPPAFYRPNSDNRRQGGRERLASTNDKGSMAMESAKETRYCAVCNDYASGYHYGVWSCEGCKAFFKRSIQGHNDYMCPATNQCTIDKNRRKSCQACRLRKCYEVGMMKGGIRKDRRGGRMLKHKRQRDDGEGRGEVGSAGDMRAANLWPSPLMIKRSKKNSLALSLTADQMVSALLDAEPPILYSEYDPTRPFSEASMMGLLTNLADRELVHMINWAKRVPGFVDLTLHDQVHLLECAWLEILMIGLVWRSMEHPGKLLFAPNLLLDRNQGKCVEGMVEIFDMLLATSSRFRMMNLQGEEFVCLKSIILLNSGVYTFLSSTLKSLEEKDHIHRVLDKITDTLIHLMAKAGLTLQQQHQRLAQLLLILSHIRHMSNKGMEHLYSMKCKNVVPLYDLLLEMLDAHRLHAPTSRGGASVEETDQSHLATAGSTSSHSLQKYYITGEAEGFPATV

CC(=O)SCc1ccco1
inactive: Potency [1] | Potency [2] | Potency [3] | Potency [4] | Potency [5] | Potency [6] | Potency [7] | Potency [8] | Potency [9] | Potency [10] | Potency [11] | Potency [12] | Potency [13] | Potency [14] | outcome [15] | Potency [16] | Potency [17] | outcome [18]

CNS(=O)(=O)Cc1ccc2[nH]cc(CCN(C)C)c2c1
inactive: Potency [1] | Potency [2] | Potency [3] | Potency [4] | Potency [5] | Potency [6] | Potency [7] | Potency [8] | Potency [9] | Potency [10] | Potency [11] | Potency [19] | Potency [14] | outcome [15] | Potency [16] | Potency [17] | outcome [18]

CC(=O)NCCCS(=O)(=O)O
active: Potency [1] 15 µM | Potency [2] 16.9 µM | Potency [3] 16.9 µM | Potency [4] 16.9 µM | Potency [8] 18.9 µM | Potency [10] 18.9 µM
inactive: Potency [5] | Potency [6] | Potency [7] | Potency [9] | Potency [20] | Potency [13] | Potency [19] | Potency [14] | outcome [15] | Potency [16] | outcome [18]

Cc1nc2ccccc2n1Cc1ccc(Cl)cc1
active: Potency [6] 1.9 µM | Potency [7] 8.49 µM | Potency [11] 5.96 µM | Potency [13] 2.11 µM
inactive: Potency [1] | Potency [2] | Potency [3] | Potency [4] | Potency [5] | Potency [8] | Potency [9] | Potency [10] | Potency [19] | Potency [14] | outcome [15] | outcome [18]

COCCO
inactive: Potency [1] | Potency [2] | Potency [3] | Potency [4] | Potency [5] | Potency [6] | Potency [7] | Potency [9] | Potency [10] | Potency [20] | Potency [11] | Potency [13] | Potency [14] | outcome [15] | Potency [16] | outcome [18]

CN1CCC(=C2c3ccccc3C=Cc3ccccc32)CC1
inactive: Potency [1] | Potency [2] | Potency [4] | Potency [5] | Potency [6] | Potency [7] | Potency [8] | Potency [10] | Potency [11] | Potency [19] | Potency [14] | outcome [15] | Potency [16] | Potency [17] | outcome [18]
active: Potency [3] 26.8 µM

CCCCCCOC(=O)CCC
inactive: Potency [1] | Potency [2] | Potency [3] | Potency [4] | Potency [5] | Potency [6] | Potency [7] | Potency [8] | Potency [9] | Potency [10] | Potency [11] | Potency [14] | outcome [15] | Potency [16] | Potency [17] | outcome [18]

CCCCCOC(=O)COc1cc(N2C(=O)C3=C(CCCC3)C2=O)c(F)cc1Cl
inactive: Potency [1] | Potency [2] | Potency [3] | Potency [4] | Potency [5] | Potency [6] | Potency [7] | Potency [8] | Potency [9] | Potency [10] | Potency [13] | Potency [14] | outcome [15] | Potency [16] | Potency [17] | outcome [18]

CCCCCC(CO)CCC (centres undefined)
inactive: Potency [1] | Potency [2] | Potency [3] | Potency [4] | Potency [5] | Potency [6] | Potency [7] | Potency [8] | Potency [9] | Potency [10] | Potency [20] | Potency [14] | Potency [16] | Potency [17] | outcome [18]

CCOC(=S)SSC(=S)OCC
inactive: Potency [1] | Potency [2] | Potency [3] | Potency [4] | Potency [5] | Potency [6] | Potency [7] | Potency [9] | Potency [10] | Potency [20] | Potency [11] | Potency [13] | Potency [19] | Potency [14] | outcome [15] | Potency [16] | Potency [17] | outcome [18]

C1CCC2OC2C1 (centres undefined)
inactive: Potency [1] | Potency [2] | Potency [3] | Potency [4] | Potency [5] | Potency [6] | Potency [7] | Potency [8] | Potency [9] | Potency [10] | Potency [11] | Potency [12] | Potency [13] | Potency [14] | outcome [15] | Potency [16] | Potency [17] | outcome [18]

CCN(CCO)CCCC(C)Nc1ccnc2cc(Cl)ccc12 (centres undefined)
inactive: cytotoxicity increase [1] -1.54% [at 6.97 µM] | cytotoxicity [2] 10% [at 6.97 µM] | cytotoxicity increase [3] 10.8% [at 6.97 µM] | cytotoxicity increase [4] 0.302% [at 6.97 µM] | activity change, negative = cytotoxic [5] 4.27% [at 6.97 µM] | activity change, negative = cytotoxicity [6] -0.518% [at 6.97 µM] | activity change, negative = cytotoxicity [7] 0.498% [at 6.97 µM] | activity change, negative = cytotoxicity [9] 5.1% [at 6.97 µM] | cytotoxicity increase [10] 17.5% [at 6.97 µM] | Potency [19] | activity change, negative = inhibition [14] 16.3% [at 8.39 µM] | activity change, negative = cytotoxicity [15] 0.62% [at 8.39 µM] | viability change, negative = cytotoxic [16] -3.56% [at 8.39 µM] | viability change, negative = cytotoxic [17] 1.32% [at 8.39 µM] | activity change [18] 0.0324% [at 8.39 µM]

CC(=O)OCCc1ccccc1
inactive: Potency [1] | Potency [2] | Potency [3] | Potency [4] | Potency [5] | Potency [6] | Potency [8] | Potency [9] | Potency [10] | Potency [20] | Potency [11] | Potency [13] | Potency [14] | outcome [15] | Potency [16] | Potency [17] | outcome [18]

Cc1cc(NC(=O)C(=O)O)cc(C)c1Oc1ccc(O)c2c1CCC2
inactive: Potency [1] | Potency [2] | Potency [3] | Potency [4] | Potency [5] | Potency [6] | Potency [7] | Potency [8] | Potency [10] | Potency [20] | Potency [11] | Potency [12] | Potency [13] | Potency [14] | outcome [15] | Potency [16] | outcome [18]

O=C(C(=O)c1ccc(Br)cc1)c1ccc(Br)cc1
inactive: cytotoxicity increase [1] -0.258% [at 15.8 µM] | cytotoxicity [2] -5.86% [at 15.8 µM] | cytotoxicity increase [3] -9.52% [at 15.8 µM] | cytotoxicity increase [4] 6.57% [at 15.8 µM] | activity change, negative = cytotoxic [5] -1.79% [at 15.8 µM] | activity change, negative = cytotoxicity [6] 5.88% [at 15.8 µM] | activity change, negative = cytotoxicity [7] 2.33% [at 15.8 µM] | activity change [8] 0.498% [at 15.8 µM, stronger effect = higher value] | activity change, negative = cytotoxicity [9] -3.46% [at 15.8 µM] | cytotoxicity increase [10] -4.98% [at 15.8 µM] | viability change, negative = cytotoxic [11] -1.93% [at 19 µM] | activity, negative = inhibition [12] 66.2% [at 19 µM] | activity change, negative = inhibition [14] 4.75% [at 19 µM] | activity change, negative = cytotoxicity [15] -0.456% [at 19 µM] | viability change, negative = cytotoxic [16] 7.56% [at 19 µM] | viability change, negative = cytotoxic [17] -13.1% [at 19 µM] | activity change [18] -0.0641% [at 18.9 µM]
